Source: PubChem
The sample as a whole holds a higher share of hits than the screen did.
Shiga inhibitor: blocks Shiga toxin action in Vero cells. Vero cells, Shiga toxin protein synthesis inhibition reporter. inhibition, % at 38.7 µM. 9.2% of 290,000 active. AID 2315; in the data active = inhibition mostly above about 28%, no sharp cut-off; inactive = mostly below about 43%
Cycloheximide cs: affects cycloheximide protein synthesis inhibition readout, counter-screen | cell reporter, cycloheximide protein synthesis inhibition counterscreen | max response, % | 12% of 300,000 active | AID 2314; in the data active = max response mostly above about 13%, no sharp cut-off; inactive = mostly below about 14%; note: read at 38.3 µM for the half of the compounds with a filed dose
AmpC inh no detg: AmpC beta-lactamase inhibition without detergent; P00811; AmpC nitrocefin hydrolysis, absorbance 480 nm, 0.0001% Triton; Potency, µM (doses to about 57.1 µM), most hits filed as inhibitors; 0.52% of 330,000 active; AID 485341; note: nearly all actives have a fitted effect of over 20% in size
Target sequence (P00811 whole entry, looked up): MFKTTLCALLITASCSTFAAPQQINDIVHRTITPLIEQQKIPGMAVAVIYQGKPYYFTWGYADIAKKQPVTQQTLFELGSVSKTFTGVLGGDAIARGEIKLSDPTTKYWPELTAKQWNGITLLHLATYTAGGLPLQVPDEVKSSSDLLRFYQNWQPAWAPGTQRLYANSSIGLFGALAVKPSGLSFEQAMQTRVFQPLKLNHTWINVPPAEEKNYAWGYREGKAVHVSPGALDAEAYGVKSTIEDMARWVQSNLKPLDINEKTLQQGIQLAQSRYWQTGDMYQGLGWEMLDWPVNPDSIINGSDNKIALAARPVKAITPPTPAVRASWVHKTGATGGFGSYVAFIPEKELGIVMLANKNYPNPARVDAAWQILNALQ
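AmpC (5.3 nM in the dispensed reagent) in 20 mM phosphate pH 7.0 with 0.01% (detergent screen) or 0.0001% Triton X-100 was preincubated with compounds for 15 min at room temperature. Nitrocefin was then added from an 800 uM solution, and hydrolysis was followed at 480 nm.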
AmpC detergent: AmpC beta-lactamase inhibition with detergent present | AmpC hydrolysis of nitrocefin, absorbance 480 nm, 0.01% Triton | P00811 | Potency, µM (titrated, usually from 114 µM), hits mostly inhibitors | 0.041% of 370,000 active | AID 485294; note: nearly all actives have a fitted effect of over 25% in size
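20 mM phosphate pH 7.0 + 0.01% (detergent screen) or 0.0001% Triton X-100; 5.3 nM AmpC reagent; cpd preinc 15 min RT; nitrocefin (800 uM stock) to start; A480 q20 s × 4 min; Activity was normalised to no-enzyme and no-compound control wells.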
NS1 function inh: inhibitors of influenza NS1 protein function; Potency, µM (highest dose often 46.1 µM); 0.4% of 270,000 active; AID 2326; calls by dose curve; note: actives are rising curves; nearly all actives have a fitted effect of over 50% in size
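A cell-based growth assay was used: compounds that relieve NS1-induced slow growth of budding yeast raise OD600. Assay medium was yeast nitrogen base with ammonium sulphate and -URA supplement, pH 6.0, with 2% galactose.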
Of the large screens only hits and unclear results are named; the others gave an inactive call. Unless noted, calls come from the whole dose curve; as a rule, active = well fitted curve in the direction sought with a large enough effect; inconclusive = small, poorly fitted or top-dose-only effect, or another doubt; inactive = no such curve, though single readings can be large; an effect the other way counts as inactive or inconclusive.

CCOc1cc(CNc2ccc3c(c2)OCCO3)cc(Br)c1OCC(N)=O	Cycloheximide cs 20
COC(=O)[C@@]1(Cc2ccc(F)cc2)[C@H]2c3cc(C(=O)N(C)C)n(Cc4ccc(OC(F)(F)F)cc4)c3C[C@H]2CN1C(=O)c1ccccc1	NS1 function inh inconclusive
Cc1cc(-c2nn3c(C)nnc3s2)ccc1NC(=O)C(C)(C)C	none (no result: Shiga inhibitor, Cycloheximide cs, AmpC inh no detg, AmpC detergent)
CN(C(=O)c1ccc2c(c1)SC1=NS(=O)(=O)CCN12)C(c1ccccc1)c1ccccc1	none
COC(=O)C1=C(O)/C(=C/c2cccc(OC)c2O)N=C1C	Shiga inhibitor 47, Cycloheximide cs 29
CC1CN(C(=O)c2ccc(-c3cccc(C(F)(F)F)c3)o2)CC(C)O1 (stereo not drawn)	AmpC detergent inconclusive (no result: Shiga inhibitor, Cycloheximide cs, NS1 function inh)
CC1CCCC(C)N1C(=O)COc1ccc([N+](=O)[O-])cc1Cl (stereo not drawn)	none (no result: NS1 function inh)
CN(C)C(CNC(=O)c1ccc(Br)cc1)c1ccco1 (stereo not drawn)	none
O=C(CSc1nncn1-c1ccccn1)Nc1ccccc1Cl	none
COc1cccc(-c2cc(C(=O)NC3CCCCC3)no2)c1	Shiga inhibitor 81
CC(C)c1nnc(NC(=O)c2ccc3ccccc3c2)s1	Shiga inhibitor 108, Cycloheximide cs 51
Cc1[nH]c2ccccc2c1/C=N/Nc1ccccc1[N+](=O)[O-]	Shiga inhibitor 86.2, Cycloheximide cs 37.4 (no result: NS1 function inh)
COc1ccc2ccccc2c1/C=N/NC(=O)CC1(C)OCCCO1	none
COc1ccccc1OCCSc1nc2ccc([N+](=O)[O-])cc2s1	Cycloheximide cs 10
C/C(=N\NC(=S)Nc1ccccc1C)c1cc2ccccc2o1	Shiga inhibitor 26, Cycloheximide cs 17
COc1cc(-c2nnc(-c3ccccc3)o2)cc(OC)c1OC	none
CSc1ccc(CC(=O)N2CCC(n3nccc3NC(=O)C3CC3)CC2)cc1	Shiga inhibitor 75.4, Cycloheximide cs 44.7, AmpC detergent inconclusive
CCC(Cn1nnc2ccccc2c1=O)NC(=O)Nc1ccccc1Cl (stereo not drawn)	none (no result: Shiga inhibitor, Cycloheximide cs, AmpC inh no detg, NS1 function inh)
Cc1ccc(C)c(NC(=O)CSc2nnc(-c3ccccc3)n2N)c1	none
Cc1ccccc1-c1nnc(SCC(=O)N2CCCC2)o1	Shiga inhibitor 80, Cycloheximide cs 44, AmpC detergent inconclusive
CSCc1ccc(C(=O)NC2CC(C)(C)Cc3c2cnn3-c2ccc(F)cc2)o1 (stereo not drawn)	Cycloheximide cs 28.0
Cc1[nH]nc(N=CC2=C(O)CC(c3ccco3)CC2=O)c1-c1ccccc1 (stereo not drawn)	Cycloheximide cs 13.7
O=S(=O)(NCc1cn2ccsc2n1)c1ccc2c(c1)OCCO2	none
CCOc1cc(/C=N/NC(=O)C(=O)NCCCOC(C)C)cc(Br)c1O	none
Cc1c(Cl)cccc1NC(=O)c1cc(-c2cccs2)on1	none (no result: Shiga inhibitor, Cycloheximide cs, AmpC inh no detg, NS1 function inh)
Cc1ccc(N(CC(=O)NC(C)C)C(=O)CCC(=O)Nc2nccs2)c(C)c1	Cycloheximide cs 28
CCC(C)NC(=O)c1sc2nc3n(c(=O)c2c1C)CCC3 (stereo not drawn)	none (no result: Shiga inhibitor, Cycloheximide cs, AmpC inh no detg, NS1 function inh)
O=C(Cc1ncc(C(F)(F)F)cc1Cl)Nc1ccc(F)cc1	AmpC inh no detg 0.159µM
O=C(Cn1nnc(-c2ccccc2Cl)n1)N1CCCCC1	Shiga inhibitor 110, Cycloheximide cs 27
O=C(CCc1ccccc1)Nc1cccnc1Cl	Cycloheximide cs 18
COc1cccc(NC(=O)C(=O)NCCC2CCCCN2S(=O)(=O)c2cccs2)c1 (stereo not drawn)	AmpC detergent inconclusive (no result: Shiga inhibitor, Cycloheximide cs, NS1 function inh)
Cc1nc2ccc(NC(=O)NCCO)cc2s1	Cycloheximide cs 20.3
COc1ccc2c(c1)C1(Nc3ccccc3-c3nc4ccccc4n31)C(=O)N2C (stereo not drawn)	none
CCOC(=O)Oc1ccc(C(=O)OCCCN(C)C)cc1OC	none
CC1(C)CC(=O)c2sc(NC(=O)C3COc4ccccc4O3)nc2C1 (stereo not drawn)	Shiga inhibitor 32, Cycloheximide cs 34
C/C(=N\NC(=O)CC(C)C)c1ccc(N2CCCCC2)cc1	Shiga inhibitor 71, Cycloheximide cs 26
CCC/C=N/NC(=O)c1cc(Br)ccc1O	AmpC detergent inconclusive
O=C(NC1CCN(Cc2ccccc2)CC1)c1ccc(Cn2c(=S)[nH]c3ccc(N4CCOCC4)cc3c2=O)cc1	Shiga inhibitor 55, Cycloheximide cs 32 (no result: NS1 function inh)
CC1=NN(c2nc(-c3ccc(F)cc3)cs2)C(=O)C1	none
O=C(Nc1ccccc1)c1ccc(-c2ccc(F)cc2)s1	Shiga inhibitor 88, Cycloheximide cs 36
COc1ccc(S(=O)(=O)N(C)C[C@@H]2Oc3c(NS(C)(=O)=O)cccc3C(=O)N([C@@H](C)CO)C[C@H]2C)cc1	none (no result: Shiga inhibitor, Cycloheximide cs, AmpC detergent, NS1 function inh)
COc1ccc(-n2c(=O)[nH]c3cc(C(=O)NCCc4ccccc4)ccc3c2=O)cc1OC	none
COc1cc2ccccc2cc1C(=O)Nc1ccccc1Cl	Shiga inhibitor 71, Cycloheximide cs 86
